Reference: the supplement of paper PMC3334620
Whole data set: some 33,000 sequences, median “E-score (-0.5 to 0.5)” near -0.016, cut for the highest 2% near 0.3. The sample holds the highest values, similar sequences and a random draw of the others, so the mix is not that of the screen.

The sequences below were run against T1, Yer184c (UniProt P39961) (assay: PBM E-score (8-mer binding enrichment) (E-score (-0.5 to 0.5)); higher = stronger / more preferred TF binding). Conditions: protein concentration: 100 nM; construct: GST-full length.
T1 sequence: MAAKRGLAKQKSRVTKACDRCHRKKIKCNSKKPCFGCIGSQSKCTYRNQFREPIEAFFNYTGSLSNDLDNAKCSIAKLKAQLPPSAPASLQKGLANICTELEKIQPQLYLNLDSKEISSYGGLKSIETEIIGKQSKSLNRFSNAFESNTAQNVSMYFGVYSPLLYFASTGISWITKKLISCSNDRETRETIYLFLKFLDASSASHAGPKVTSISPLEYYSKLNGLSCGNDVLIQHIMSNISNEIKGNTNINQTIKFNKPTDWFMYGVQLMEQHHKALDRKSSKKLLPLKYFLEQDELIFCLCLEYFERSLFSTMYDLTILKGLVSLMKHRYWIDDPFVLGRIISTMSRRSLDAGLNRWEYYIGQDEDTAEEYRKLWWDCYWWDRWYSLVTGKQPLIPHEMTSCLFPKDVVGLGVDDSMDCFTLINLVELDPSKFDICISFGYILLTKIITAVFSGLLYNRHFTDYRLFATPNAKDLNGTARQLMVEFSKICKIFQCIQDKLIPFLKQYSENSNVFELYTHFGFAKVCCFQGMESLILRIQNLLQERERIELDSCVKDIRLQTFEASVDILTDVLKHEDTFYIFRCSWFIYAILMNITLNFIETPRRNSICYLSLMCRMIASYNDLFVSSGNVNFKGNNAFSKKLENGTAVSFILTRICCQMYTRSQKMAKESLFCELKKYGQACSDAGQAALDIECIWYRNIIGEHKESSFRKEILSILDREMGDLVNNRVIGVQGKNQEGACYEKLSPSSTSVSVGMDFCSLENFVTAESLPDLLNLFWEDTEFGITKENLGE
Procedure: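 Universal 'all 10-mer' protein binding microarrays (Agilent AMADID 015681) probed with GST-tagged S. cerevisiae TFs (full-length or DBD) made by in vitro transcription/translation (PURExpress), about 100-200 nM. Bound TF was detected with fluorescent anti-GST. Each ungapped 8-mer (which stands for itself and its reverse complement) is scored by the PBM enrichment score (E-score), a modified Wilcoxon-Mann-Whitney statistic from -0.5 to +0.5, computed with the Universal PBM Analysis Suite. Scale: above 0.35 generally sequence-specific binding.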

Sequence | PBM E-score
CACGGCAA | 0.199
CGATCCGC | 0.113
ACTGGGTC | -0.271
CCGCGCGC | 0.154
CCGAGCGC | 0.361
ATTATCCC | 0.0672
CACTCCGG | 0.306
CGGAAAAC | 0.349
ACGGTCCG | 0.161
CGTCCCCC | -0.275
TAGCAGAA | 0.0545
CGGATAAC | 0.34
AACAATAC | 0.0929
AAAGAGCG | 0.00323
ATCTTCGC | -0.0164
AGACCTAT | 0.0227
ACGGCCCG | 0.146
CGGCACCA | 0.256
AGCCGGAG | 0.402
GCCGTAGA | 0.322
TATGTACA | -0.0329
AAGAATTA | 0.134

Sequence | PBM E-score
ACCTAGTC | -0.244
GGTAGGTA | -0.127
ACCGGCCT | 0.0901
ACCCCGGG | 0.263
AGCTTTTC | 0.0452
ATATTCCA | 0.16
AGACCGAA | 0.305
ATTTTTTA | 0.274
CTTCCTGC | -0.314
CTATATTC | -0.0128
ACGGAATG | 0.167
CATGGAGC | -0.175
CATCAATC | -0.0552
GGCCGATA | 0.264
CGCGGAGC | 0.171
GCAATAGA | -0.0314
CACAGAAC | -0.13
ACCCAGTG | -0.306
CGATTTCC | 0.214
ACCCGGCT | 0.22
CAGTCTCG | -0.0905
CCGAACCG | 0.329

Sequence | PBM E-score
GGAACCGA | 0.248
AGACCTAA | -0.106
TACTCCGA | 0.262
GTATGATA | 0.226
CCGCCGAA | 0.313
CACGGATC | 0.256
ACGCGGCG | 0.113
CTTTCCGA | 0.3
CGAAACCG | 0.253
CTCAAAGC | 0.114
ACTCATTA | -0.0725
GCGGTTAA | 0.0539
GTTTCCGA | 0.286
TCGTGTCA | -0.0881
CCGCCGCC | 0.0576
CCACGGAG | 0.0656
TCGGCTAA | 0.313
CGTATAAA | 0.311
GAATCCCA | -0.0522
GCGGGATA | 0.0399
ACAAGCTG | 0.0583
CACTTTCC | 0.021

Sequence | PBM E-score
GAAGCGTA | -0.0311
CATCCGAC | 0.247
ACCCGGTA | 0.183
AATTATCA | 0.221
CTGCCGCA | -0.117
CTGGCTCA | -0.00502
CCTAGTTA | 0.0429
CCGATTCG | 0.358
GATTGAGC | 0.109
CGGAAACA | 0.314
GACTTCCC | -0.0878
AATATTAA | 0.311
ATTTCGGG | 0.157
ATTTCTCG | 0.308
ATTCCATA | 0.147
CAAACAAG | 0.0388
CCGGCGAA | 0.35
ACCTCAAA | 0.137
AATGGTAC | -0.00404
GCTCTTCC | 0.0925
